Shown are actives, neighbours in structure and some others; about 2.3% of the full set was active somewhere.
PLC-gamma1 inh – PLC-gamma1 (human) inhibition, primary screen; 370,000 tested, 0.84% active; P19174; purified PLC-gamma1, fluorogenic substrate, fluorescence; AID 720700; inhibition, % at 12.2 µM; in the data active = inhibition above about 9.5%
MBD2 DNA inh – blocks human MBD2 binding to methylated DNA | TR-FRET, MBD2 binding to methylated oligonucleotide | inhibition, % at 4.4 µM | 370,000 tested, 0.31% active | AID 686964; in the data active = inhibition above about 13%
PLC-beta3 inh – PLC-beta3 (human) inhibition, primary screen; Purified PLC-beta3, fluorogenic substrate, fluorescence; inhibition, % at 12.2 µM; 370,000 tested, 0.18% active; AID 720704;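 note: 0% = median of compound wells on plate and 100% = full blocker control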
Target sequence (Q01970 whole entry, looked up): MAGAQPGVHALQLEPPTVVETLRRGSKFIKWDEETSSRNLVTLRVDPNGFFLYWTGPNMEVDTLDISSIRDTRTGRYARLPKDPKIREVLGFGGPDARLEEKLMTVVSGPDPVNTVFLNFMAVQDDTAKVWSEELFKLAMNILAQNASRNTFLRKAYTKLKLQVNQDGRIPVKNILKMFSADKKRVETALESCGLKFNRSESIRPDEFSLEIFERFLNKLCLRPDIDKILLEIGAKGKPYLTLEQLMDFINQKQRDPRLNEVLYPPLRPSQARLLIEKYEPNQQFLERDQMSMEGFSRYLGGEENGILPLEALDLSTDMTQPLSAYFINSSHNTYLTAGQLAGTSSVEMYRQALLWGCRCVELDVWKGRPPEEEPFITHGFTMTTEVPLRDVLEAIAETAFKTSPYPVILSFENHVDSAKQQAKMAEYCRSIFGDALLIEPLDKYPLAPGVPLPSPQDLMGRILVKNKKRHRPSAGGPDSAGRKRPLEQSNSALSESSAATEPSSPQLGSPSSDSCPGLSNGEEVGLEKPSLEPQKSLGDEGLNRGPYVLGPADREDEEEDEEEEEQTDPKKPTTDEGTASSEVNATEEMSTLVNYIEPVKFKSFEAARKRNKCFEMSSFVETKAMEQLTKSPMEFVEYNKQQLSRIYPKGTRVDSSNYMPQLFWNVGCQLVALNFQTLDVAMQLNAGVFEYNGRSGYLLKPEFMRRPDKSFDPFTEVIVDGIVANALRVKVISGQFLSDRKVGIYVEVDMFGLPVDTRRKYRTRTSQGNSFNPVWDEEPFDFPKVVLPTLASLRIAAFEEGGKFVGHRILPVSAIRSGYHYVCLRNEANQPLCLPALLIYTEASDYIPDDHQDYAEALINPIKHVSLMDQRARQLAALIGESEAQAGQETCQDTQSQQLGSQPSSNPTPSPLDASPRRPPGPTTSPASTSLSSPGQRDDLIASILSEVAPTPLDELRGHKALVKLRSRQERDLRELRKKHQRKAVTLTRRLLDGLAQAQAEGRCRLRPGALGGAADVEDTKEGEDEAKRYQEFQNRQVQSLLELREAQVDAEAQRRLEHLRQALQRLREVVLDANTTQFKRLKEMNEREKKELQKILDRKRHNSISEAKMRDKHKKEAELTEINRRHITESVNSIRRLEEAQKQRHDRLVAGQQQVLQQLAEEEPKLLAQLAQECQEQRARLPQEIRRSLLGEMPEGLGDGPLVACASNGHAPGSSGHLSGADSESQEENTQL
LEDGF integ inh – blocks HIV-1 LEDGF/p75-dependent DNA integration. TR-FRET IN-LEDGF/p75 DNA integration, Eu/Cy5. inhibition, % at 3.7 µM. 370,000 tested, 0.64% active. AID 743269;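 active = inhibition above the screen-wide mean plus 3 SD, cut at about 13% in these data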;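 note: signal is the Cy5 over europium emission ratio at 671 and 618 nm; 0% = plate median of compound wells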
UHRF1 MBD2 ctr – human UHRF1 methylated DNA binding inhibitors | Q96T88 | UHRF1 binding to methylated oligo, TR-FRET | inhibition, % at 4.4 µM | 370,000 tested, 0.75% active | AID 687016; in the data active = inhibition above about 21%;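 note: UHRF1 SRA domain binding a hemimethylated CpG hairpin DNA probe; 0% = median of test compound wells and 100% = reference inhibitor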
PLCgamma1 ctr – inhibits human PLC-gamma1 in PLC-beta3 counter-screen | inhibition, % at 12.3 µM | purified PLC-gamma1, fluorogenic substrate, fluorescence | 3,300 tested, 3.1% active | shares compounds with PLC-gamma1 inh | AID 743258; in the data active = inhibition above about 9.5%
PLCbeta3 conf – confirmation of human PLC-beta3 inhibitors | shares compounds with PLC-gamma1 inh | purified PLC-beta3, fluorogenic substrate fluorescence | inhibition, % at 12.3 µM | 3,300 tested, 1% active
Starred values were filed as active, the others as inactive; i = inactive; . = no result given. Cut-off read from the data, not from the text of the source, unless noted: active = inhibition above about 11%; inactive = the rest.

SMILES | PLC-gamma1 inh | MBD2 DNA inh | PLC-beta3 inh | LEDGF integ inh | UHRF1 MBD2 ctr | PLCgamma1 ctr | PLCbeta3 conf
O=C(CCC1CCCN(C(=O)c2cncs2)C1)NCc1ccc(F)c(F)c1 (centres undefined) | 10* | 2 | 5 | -1 | -2 | -7 | -5
Cc1ccc(C(=O)NC(=S)NNC(=O)CCN2CCOCC2)cc1 | 9.6* | -4 | 3 | 1 | 1 | -5 | 2
CC(=O)Nc1ccc(C(=O)CSc2nccc(=O)[nH]2)cc1 | -2 | -6 | -2 | 0 | -2 | . | .
CCOC(=O)C1(CCc2ccccc2)CCN(Cc2ccc(C(=O)OC)cc2)CC1 | -36 | -2 | -45 | 0 | 2 | . | .
COc1ccc(NC(=O)NNC(=O)CCn2nc(C)c([N+](=O)[O-])c2C)cc1OC | 0 | 0 | 4 | 0 | 1 | . | .
Cc1c(C(=O)N2CCCCCC2)c(S(=O)(=O)Nc2ccccc2F)c(C)n1C | 0 | 0 | -5 | -1 | 5 | . | .
CCN1CCN(c2ccc(S(=O)(=O)N3CCOCC3)cc2NC(=O)CC(NC(C)=O)c2ccccc2)CC1 (centres undefined) | -1 | 0 | -2 | 2 | 3 | . | .
COc1cccc(COCCN2CCN(S(=O)(=O)c3ccc(C)cc3)CCC2=O)c1 | 12* | -2 | 10 | -2 | 4 | -7 | -4
CC(C)NC(=O)C1(C)Cc2c(-c3ccc(C(N)=O)cc3)ccnc2O1 (centres undefined) | 1 | 3 | 12* | 0 | 0 | -7 | -2
Cc1ccc(C(=O)NCC(=O)OCc2nc3sc(C)c(C)c3c(=O)[nH]2)cc1 | 0 | -2 | 0 | -2 | 2 | . | .
Cc1ccc(C2=N/C(=C\N(C)C)C(=O)O2)cc1 | 9.6* | -3 | 6 | 0 | -2 | 6 | 7
CCC[C@H]1[C@@H](N(C)Cc2ccccc2)CC[C@@]23CCCN2C(=O)CCC[C@@H]13 | 4 | -2 | 0 | 4 | -1 | . | .
CCN(CC)CCCNC(=O)C1CCC(=O)N(c2ccc(OC)cc2)C1c1ccc(F)cc1 (centres undefined) | 12* | 8 | 0 | 2 | 7 | 6 | 3
O=c1[nH]n(-c2ccccc2Cl)c(=O)c2ccccc12 | 14* | 3 | -4 | 6 | 0 | -10 | -7
Cc1cc(C(=O)Nc2ccccc2N2CCCCC2)no1 | 9.8* | 1 | 8 | 4 | 4 | -5 | -21
COc1cccc(CN[C@@H]2CC[C@@]34CCCN3C(=O)CCC[C@H]4C2)c1 | -1 | 4 | 1 | -2 | -1 | . | .
CCn1c(=O)cc(OCC(=O)NCc2ccco2)c2ccccc21 | 12* | 1 | -5 | -2 | -1 | 6 | -1
Cn1c(SCc2ccccc2)nccc1=O | -4 | 5 | 0 | -4 | 4 | . | .
C[C@H]1[C@@H](OC(=O)Nc2ccccc2Cl)CC[C@@]23CCCN2C(=O)CCC[C@@H]13 | 1 | -1 | -26 | -3 | -1 | . | .
COc1ccc(S[C@]2(C(=O)N3CCCC3)CC(=O)N(C(=O)/C=C/c3ccccc3)[C@@H]2c2ccc(OC)cc2)cc1 | -2 | 0 | 2 | -1 | -2 | . | .
N#C/C(=C\c1ccc(O)c(O)c1)C(=O)N1CCCC1 | 4 | -6 | -1 | 2 | -1 | . | .
CCOC(=O)N1CCN(CC(O)COc2ccccc2C(C)C)CC1 (centres undefined) | -1 | 0 | 0 | -3 | 1 | . | .
COC(=O)[C@]1(C#N)CC(=O)N(Cc2ccc(Cl)cc2)[C@@H]1c1ccccc1 | -1 | -2 | -1 | -2 | 3 | . | .
CCc1nc2c(OCCC3CCCCC3)cccn2c1N(C)C(=O)c1ccc(C)cc1 | 10* | -9 | 3 | 5 | 1 | 4 | 3
O=c1ccc2ccc(O)cc2o1 | i | 6 | i | -4 | 2 | . | .
COC(=O)[C@]12C[C@H](CC(=O)NCCCCc3ccccc3)C(=O)N(CCc3ccc(OC)c(OC)c3)C1=C[C@H](C(C)(C)C)O[C@@H]2C | -1 | -1 | 2 | -3 | -1 | . | .
Fc1cccc(Cl)c1/C=N/Nc1ccccn1 | 0 | -1 | -4 | 2 | 0 | . | .
O=C(c1cccs1)N1CCN(C(=O)c2cn(-c3ccccc3)nc2-c2ccccc2)CC1 | 1 | -1 | 12* | -3 | -1 | -4 | -1

Screening data from PubChem.
